The results in this text go back to PubChem BioAssay AID504329 (Southern Research Specialized Biocontainment Screening …, 2011).

Screen size: about 340,000 compounds; about 1,000 (0.29%) were called active. A selection follows. Results with a measured potency or affinity are listed apart. A number with no mark means an inactive call. Cut-off read from the data, not from the text of the source: inconclusive = inhibition above about 27% without an active follow-up result; inactive = below that.

This test is described as follows: NS1A inhibition, H1N1 influenza, cell based functional assay (AID 504329). Conditions: percent inhibition, at 12.5 µM, hits give high values.
On to `COc1ccc(OC)c(C2=NS(=O)(=O)N(C)C(C(=O)NCc3ccco3)=C2)c1`, for which the inhibition (as a rule, the change of the read-out against control, counted positive when it falls) is -7.9%.
The figure for `COc1ccc(CN2CCN(c3ccccn3)CC2)cc1OCc1ccccc1` is 7.77%; for `O=C(c1cccc2ccccc12)N1CCN(c2ccc([N+](=O)[O-])c(NCc3ccco3)c2)CC1` it is 7.93%; for `CCSc1nnc(NC(=O)c2ccccc2)s1` it is -12.7%.
Turning to `CCc1nnc(NC(=O)c2cnccn2)s1`, the inhibition was -0.42%.
The figure for `CC(=O)Nc1nnc(CCS(=O)(=O)c2ccc(C)cc2)s1` is -6.45%; for `CCc1nnc(NC(=O)c2cccc(C(=O)Nc3nnc(CC)s3)n2)s1` it is -2.25%; for `CCSc1nnc(NC(=O)c2cccnc2Cl)s1` it is -1.92%.
For `Cc1ccc(S(=O)(=O)CCc2nnc(NC(=O)c3cnccn3)s2)cc1`, the inhibition is -1.91%.
The figure for `Cc1ccc(CNC(=O)CN2C(=O)CSc3ccc(S(=O)(=O)N4CCCCC4)cc32)cc1` is 2.97%; for `COC(=O)c1ccc(CNC(=O)c2coc3ccccc3c2=O)cc1` it is -15.6%; for `O=C(COc1ccc(Cl)cc1)NC1CCSC1=O` (configuration not stated) it is -5.86%.
The figure for `O=C1CC(NNc2nc3ccccc3s2)C(=O)N1c1ccccc1` (configuration not stated) is 2.74%; for `O=C(COC(=O)C1CCC1)c1c[nH]c2ccccc12` it is -3.9%.
Turning to `CCn1c(=O)[nH]c2cc(C(=O)N3CCN(c4ccccc4)CC3)ccc2c1=O`, the inhibition was 5.52%.
The figure for `COc1cc2c(cc1OC)CN(c1nc(CN3CCOCC3)nc3sc4c(c13)CCCC4)CC2` is 4.39%; for `O=C(NCC(c1ccco1)N1CCCCC1)c1ccc(S(=O)(=O)Nc2ccccc2)cc1` (configuration not stated) it is -1.8%; for `COc1ccc(-n2ccnc(SCC(=O)NC3CCCCC3)c2=O)cc1` it is -5.37%.
The figure for `CCc1cccc2sc(NC(=O)C3CC3)nc12` is -5.24%; for `Nc1c(C=C2C=CC(=O)C=C2)c(=O)nc2snc(SCc3ccccc3)n12` it is 11.3%.
The figure for `C=CCOc1ccc(C(=O)c2ccccc2)c(OCC(=O)NC2(C#N)CCCC2)c1` is 5.71%.
On to `COc1ccc2nc3cccc(OC)c3nc2c1`, for which the inhibition is -1.33%.
The figure for `COc1cccc2nc3cc(C)c(C)cc3nc12` is 1.36%; for `OC(CN1CCN(c2ccc(C(F)(F)F)cn2)CC1)c1ccccc1` (configuration not stated) it is -15%; for `CC(C)(C)N(Cc1ccccc1)C(=O)COC(=O)c1ccc(S(=O)(=O)N2CCOCC2)cc1` it is -2.6%.
The figure for `COc1ccc(C(=O)N/N=C(\c2ccccc2)c2ccccn2)cc1` is 6.37%; for `COc1ccc(Nc2cc(C)c3ccccc3n2)cc1` it is -1.04%; for `COc1cc(C2C3=C(CCCC3=O)Nc3[nH]n(-c4ccccc4)c(=O)c32)ccc1OC(C)=O` (configuration not stated) it is 2.7%.
`NCCCN1CCN(c2ccccc2)CC1`: the inhibition is 11.2%.
The figure for `COc1ccc(N2CCN(CCC(N)=O)CC2)cc1` is -4.44%; for `Cn1c(C(=O)NCCCN2CCCCC2)cc2sccc21` it is 8.28%; for `CC1CCN(CCCNC(=O)c2cc3sccc3n2C)CC1` it is 4.97%.
The figure for `CC1(C)NC(=O)N(CC(=O)OCC(=O)c2ccc(F)cc2)C1=O` is -8.13%; for `CCOc1ccccc1N1CC(C(=O)Nc2cc(S(C)(=O)=O)ccc2Cl)CC1=O` (configuration not stated) it is -5.65%; for `O=C(O)c1ccc(NCc2nc3ccccc3n2Cc2ccccc2)cc1` it is 11.2%.
The figure for `NNC(=O)c1sccc1OCc1ccc(Cl)cc1` is 0.97%; for `Cc1noc(C)c1S(=O)(=O)Nc1ccccc1N1CCOCC1` it is 0.87%.
Consider `O=C(CCNC(=O)c1ccc([N+](=O)[O-])cc1)Nc1nc2ccccc2[nH]1`, for which the inhibition was -0.35%.
The figure for `O=[N+]([O-])c1ccc(N=Nc2ccc(O)cc2O)cc1` is -9.68%.
The figure for `O=S(=O)(Nc1ccc(N=Nc2ccc(O)c3ccccc23)cc1)c1ccccc1` is 5.24%; for `COc1ccc(-c2ccc(/C=C3\C(=O)N(c4ccccc4)N=C3c3ccccc3)o2)c([N+](=O)[O-])c1` it is 10.3%; for `O=C1ON=C(c2ccccc2)/C1=C/c1ccc(-c2ccccc2[N+](=O)[O-])o1` it is -1.51%.
The figure for `CC(C)Cc1nnc(NC(=O)CCC(=O)NCc2ccccc2Cl)s1` is -2.08%; for `CC(=O)Nc1ccc2nc(NC(=O)COc3ccccc3Cl)sc2c1` it is -0.9%.
In the case of `CN1CCN(c2ccc(NC(=O)Oc3ccccc3)cc2)CC1`, the inhibition was 17.8%.
Consider `CC(C)Oc1cccc(C(=O)Nc2ccc(N3CCN(C)CC3)cc2)c1`, for which the inhibition is -2.02%.
The figure for `COc1ccc(C(=O)Nc2ccc(N3CCN(C)CC3)cc2)cc1` is 1.09%.
The figure for `C=CC(=O)Nc1cccc(Oc2ccnc3[nH]ccc23)c1` is 19.9%.
The figure for `Cc1ccc(S(=O)(=O)N2CCN(C(=O)COC(=O)/C=C/c3ccccc3[N+](=O)[O-])CC2)c(C)c1` is 0.45%; for `CC(NCC(=O)Nc1ccccc1C(=O)NC1CC1)c1cccs1` (configuration not stated) it is -16.2%.
As for `CCOC(=O)c1c(NC(=O)c2ccccc2)sc2c1CCc1ccccc1-2`, the inhibition is -10.9%.
The figure for `COc1ccc2noc3c2c1C(=O)c1ccccc1-3` is 7.47%.
`COc1ccc(OC)c2c1C(=O)C(Cl)=C(Cl)C2=O`: the inhibition was 24.7%.
The figure for `COCCN1C(=O)N[C@@H](c2ccccc2)[C@H](C(=O)OC)[C@H]1C` is -12.7%.
As for `CC1(C)Oc2ccc3ccc(=O)oc3c2/C(=C/NNC(N)=O)C1=O`, the inhibition was -7.94%.
In the case of `CC1(C)Oc2ccc3ccc(=O)oc3c2C(/C=N/O)=C1Cl`, the inhibition was -10.3%.
The figure for `Cc1ccc(NC(=O)NNC(=O)CN2C(=O)COc3ccccc32)cc1` is -2.65%.
The figure for `Cc1cccc(OC(=O)c2cccnc2)c1C` is -8.58%.
Consider `CC(C)c1nnc(NC(=O)C2CCCN(C(=O)Nc3ccc(F)cc3)C2)s1` (configuration not stated), for which the inhibition was -2.41%.
On to `CCOC(=O)C1CCN(C(=O)C2CCC(=O)N(Cc3cccc(C(F)(F)F)c3)C2)CC1` (configuration not stated), for which the inhibition is 11.5%.
The figure for `Cc1cc2ccccc2n1CCNC(=O)C(C)C` is 4.98%; for `CC(=O)NCCn1c(C)cc2ccccc21` it is -2.59%.
Regarding `O=C(OCc1ccccc1F)c1cc([N+](=O)[O-])ccc1N1CCOCC1`, the inhibition was 12.7%.
The figure for `CC(C)C(=O)NC(c1cccs1)c1cc([N+](=O)[O-])c2cccnc2c1O` (configuration not stated) is 7.53%; for `CCC(=O)NC(c1ccc(C)cc1)c1cc([N+](=O)[O-])c2cccnc2c1O` (configuration not stated) it is 27.3%.
Turning to `CC(C)C(=O)NC(c1ccccc1)c1cc([N+](=O)[O-])c2cccnc2c1O` (configuration not stated), the inhibition is 3.43%.
As for `CCCC(=O)NC(c1ccco1)c1cc([N+](=O)[O-])c2cccnc2c1O` (configuration not stated), the inhibition is 4.57%.
The figure for `CCCC(=O)NC(c1cccs1)c1cc(Cl)c2cccnc2c1O` (configuration not stated) is -9.38%; for `CC(=O)NC(c1ccc(C)cc1)c1cc([N+](=O)[O-])c2cccnc2c1O` (configuration not stated) it is 22%.
The figure for `Cc1ccc(NC(=O)c2cc(-c3ccccc3)n[nH]2)cc1` is -9.32%; for `COc1ccc(NC(=O)CSc2nnc(C(C)C)n2N)cc1` it is 2.67%.
Take `O=C(Cn1c2c(c(=O)n3ncnc13)CCC2)N/N=C/c1ccc(Cl)cc1`: the inhibition was -0.52%.
For the molecule `CCn1ncc(Br)c1C(=O)Nc1nccs1`, the inhibition is 8%.
The figure for `COC(=O)/C=C/c1ccc(OC(=O)c2ccncc2)cc1` is -0.93%; for `CC(=O)C1=C(c2ccccc2)OC(N)=C(C#N)C1c1ccccc1C` (configuration not stated) it is 7.47%; for `Cn1c(CC(=O)Nc2ccccc2F)nnc1SCC(=O)NC1CCCC1` it is 4.61%.
`O=[N+]([O-])c1ccc2c(c1)C(=Nc1ccccc1)c1ccccc1-2`: the inhibition was 19.1%.
The figure for `Cc1cccc(N=C2NC(=O)c3cc([N+](=O)[O-])ccc32)c1` is -0.91%.
The figure for `COc1ccc(CCNCc2ccccc2F)cc1` is -20.5%; for `COc1ccc(CCNCc2ccccc2)cc1` it is -9.83%; for `COc1ccc(CC(=O)NCCC2=CCCCC2)cc1` it is 10.7%.
The figure for `COc1ccc(C(=O)NCCC2=CCCCC2)cc1` is -1.2%.
On to `CCN1C[C@@H]2[C@@H]3C(=O)N(Cc4ccccc4)C(=O)[C@@H]3[C@](CC)(C(=O)OC)N2C1=NC1CCCCC1`, for which the inhibition was -28.6%.
The figure for `Cc1ccc(NC(=O)C2CCN(S(=O)(=O)c3ccc4c(c3)C(C)(C)C(=O)N4C)CC2)c(C)c1` is 8.27%.
The figure for `CCCn1c(N)c(N(CCOC)C(=O)COC(=O)CSc2cc(C)c3ccccc3n2)c(=O)[nH]c1=O` is -17.1%; for `COc1ccc(O)c(/C=C2/SC(=S)N(Cc3ccccc3)C2=O)c1` it is 8.37%.
As for `CN1C(=O)/C(=C\c2ccccc2OCc2ccccc2)SC1=S`, the inhibition is 10.4%.
The figure for `Cc1cc(/C=C2\SC(=S)N(C)C2=O)c(C)n1-c1ccccc1O` is 6.77%; for `Cc1cc(/C=C2\SC(=S)N(C)C2=O)c(C)n1-c1cccc(O)c1` it is -1.47%.
The figure for `CC(=O)c1c(C)[nH]c(C(=O)NC2=NCCS2)c1C` is 7.87%; for `O=C(CN1C(=O)NC2(CCCCC2)C1=O)Nc1cc(C(F)(F)F)ccc1N1CCOCC1` it is -9.76%; for `COc1ccccc1Oc1c(C)oc2c(CN(C)C)c(O)ccc2c1=O` it is 12.9%.
The figure for `COc1ccc(N/N=C(\C#N)C(=N)N2CCOCC2)cc1` is 0.407%.
As for `Cc1[nH]c(=O)[nH]c(=O)c1CSCC(=O)OCC(=O)Nc1ccccn1`, the inhibition was -14.1%.
The figure for `CCCCSCc1[nH]c(=O)[nH]c1C(=O)CCCCC(=O)OCC` is 1.07%; for `CCOC(=O)CCCCC(=O)c1[nH]c(=O)[nH]c1CSCCO` it is 12.6%.
`O=C(CCCC(=O)OCC(=O)NC1CCCC1)Nc1ccccn1`: the inhibition is -6.66%.
